Test results as given in PubChem BioAssay.

How the values were obtained:
[1] = test system: Human papillomavirus type 1a protein E7 (residues 44-93); assay: HPV1a E7 fragment binders on microarrays, primary screen, biochemical, small-molecule microarray, residues 44-93, 635 nm fluorescence (AID 1108); conditions: small-molecule microarray binding, fluorescence 635 nm; higher = more signal;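 also: E7 fragment applied at 1 µg/mL in TBST for 1 h at 4 C; score combines spot fluorescence with its signal to noise ratio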
[2] = modulators of HCV replicon luciferase signal, primary screen, HCV replication inhibitor project, Huh7 cells, luciferase reporter (AID 1109); conditions: 48 h, higher = more signal;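 also: huh7 hepatoma cells harbouring a luciferase neomycin HCV replicon reporter; luciferase luminescence as measure of HCV replicon replication; test concentration not given here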
[3] = molecular target: Left-right determination factor 2 (Homo sapiens) (UniProt O00292); assay: LEFTY2 binders on small-molecule microarrays, primary screen, biochemical, small-molecule microarray, 635 nm fluorescence scan (AID 1110); conditions: LEFTY2 binding, higher = more signal
[4] = molecular target: Calmodulin-1 (Homo sapiens) (UniProt P0DP23); assay: CALM1 binders on microarrays, EGTA buffer, profiling panel, biochemical, small-molecule microarray, Cy5-labelled CALM1 (AID 1111); conditions: Cy5-CALM1 binding fluorescence, higher = more signal;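 also: labelled calmodulin applied in Tris saline Tween buffer holding calcium plus EGTA and DTT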
[5] = molecular target: Calmodulin-1 (Homo sapiens) (UniProt P0DP23); assay: calcium-bound CALM1 binders on microarrays, profiling panel, artefact control for SMM control-protein annotation, biochemical, small-molecule microarray, Cy5-labelled CALM1, plus calcium (AID 1112); conditions: Cy5-CALM1 binding fluorescence, higher = more signal;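 also: score merges spot fluorescence with signal to noise from triplicate slides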
[6] = small-molecule microarray binders of probe aWnt5a, primary screen, biochemical, biotinylated probe, 635/667 nm fluorescence (AID 1113); conditions: higher = more signal;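 also: score merges 667 nm fluorescence intensity with signal-to-noise per printed feature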
[7] = small-molecule microarray binders of probe aShh, primary screen, biochemical, biotinylated probe, 635/667 nm fluorescence (AID 1114); conditions: higher = more signal;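 also: probe is biotin-labelled aShh protein from a stem cell growth factor screen; measures binding of labelled protein to compounds printed on the slide; score merges feature fluorescence at 667 nm with signal-to-noise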
[8] = small-molecule microarray binders of probe aNog, primary screen, biochemical, biotinylated probe, 635/667 nm fluorescence (AID 1115); conditions: higher = more signal;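 also: probe is biotinylated aNog protein used at 0.15 µg/mL for 1 h at 4 C; z-score combines 667 nm fluorescence of each spot with its signal to noise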
[9] = molecular target: Torsin-1A-interacting protein 1 (Homo sapiens) (UniProt Q5JTV8); assay: LAP1 binders from COS7 cell lysate, primary screen, small-molecule microarray, 635/667 nm fluorescence (AID 1116); conditions: COS7-hLAP1 lysate binding, 635 nm fluorescence, higher = more signal
[10] = molecular target: Alpha-bungarotoxin (Bungarus multicinctus) (UniProt P60615); assay: alpha-bungarotoxin binders on microarray, profiling panel, artefact control for SMM control protein annotation, biochemical, small-molecule microarray, Alexa647 label, 635/667 nm fluorescence (AID 1117); conditions: alpha-BTX-A647 binding fluorescence, higher = more signal
Alpha-bungarotoxin (Bungarus multicinctus), sequence (P60615 whole entry, looked up): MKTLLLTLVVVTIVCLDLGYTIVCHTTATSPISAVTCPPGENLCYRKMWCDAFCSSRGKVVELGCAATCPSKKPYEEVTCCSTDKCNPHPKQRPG

Torsin-1A-interacting protein 1 (Homo sapiens), sequence (Q5JTV8 whole entry, looked up): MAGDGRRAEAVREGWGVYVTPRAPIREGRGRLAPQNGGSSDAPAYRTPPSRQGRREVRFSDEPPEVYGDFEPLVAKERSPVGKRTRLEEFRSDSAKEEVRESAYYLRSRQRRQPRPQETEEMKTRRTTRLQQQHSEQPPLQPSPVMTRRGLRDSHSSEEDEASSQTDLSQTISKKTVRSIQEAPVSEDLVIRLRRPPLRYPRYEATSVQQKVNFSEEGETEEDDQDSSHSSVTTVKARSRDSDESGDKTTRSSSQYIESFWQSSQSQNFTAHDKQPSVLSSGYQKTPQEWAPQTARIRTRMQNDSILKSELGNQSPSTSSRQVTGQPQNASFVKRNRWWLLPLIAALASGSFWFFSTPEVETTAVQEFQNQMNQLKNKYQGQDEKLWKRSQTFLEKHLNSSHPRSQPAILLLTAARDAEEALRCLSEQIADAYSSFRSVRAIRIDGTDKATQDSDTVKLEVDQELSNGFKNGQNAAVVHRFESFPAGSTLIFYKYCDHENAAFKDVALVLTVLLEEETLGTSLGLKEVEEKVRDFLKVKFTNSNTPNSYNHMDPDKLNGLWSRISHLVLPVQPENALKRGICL
Left-right determination factor 2 (Homo sapiens), sequence (O00292 whole entry, looked up): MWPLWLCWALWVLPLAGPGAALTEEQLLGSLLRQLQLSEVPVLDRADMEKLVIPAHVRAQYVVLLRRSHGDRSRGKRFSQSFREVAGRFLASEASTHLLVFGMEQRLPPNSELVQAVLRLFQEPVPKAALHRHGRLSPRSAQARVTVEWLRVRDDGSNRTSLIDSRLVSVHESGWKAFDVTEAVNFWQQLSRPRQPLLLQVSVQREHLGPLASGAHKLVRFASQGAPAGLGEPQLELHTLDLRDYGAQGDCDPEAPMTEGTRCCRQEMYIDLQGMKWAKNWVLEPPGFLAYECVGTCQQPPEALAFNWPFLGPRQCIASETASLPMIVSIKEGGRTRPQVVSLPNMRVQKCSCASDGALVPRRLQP

CCCNC(=O)OC[C@H]1O[C@H](CCON=C(C)CCN2CCCc3nc(C)c(C)cc32)C=C[C@@H]1Oc1ccc(OC)cc1
composite z-score [1]: 0.652
z-score [2]: -2.36
composite z-score [3]: 0.425
composite z-score [4]: 0.65
composite z-score [5]: 0.241
composite z-score [6]: -0.119
composite z-score [7]: 0.0952
composite z-score [8]: 0.358
composite z-score [9]: 0.186
composite z-score [10]: 0.782

CC(C)(C)N1C(=O)[C@H]2[C@H]3[C@H](O)[C@H](O)CC(=NO[C@@H]4O[C@H](CO)[C@@H](O)[C@H](O)[C@H]4O)[C@H]3CC[C@H]2C1=O
composite z-score [1]: 0.518
z-score [2]: -1.13
composite z-score [3]: 0.4
composite z-score [4]: -0.653
composite z-score [5]: -1.12
composite z-score [6]: -0.0337
composite z-score [7]: -0.0769
composite z-score [8]: -0.196
composite z-score [9]: 0.509
composite z-score [10]: -0.309

CCCCc1nc2c(c3c1C[C@H](C)OC3)CN(CCOc1ccccc1)CC2
composite z-score [1]: 0.348
z-score [2]: -0.659
composite z-score [3]: 0.814
composite z-score [4]: -0.407
composite z-score [5]: -0.7
composite z-score [6]: -0.0738
composite z-score [7]: -0.0977
composite z-score [8]: -0.304
composite z-score [9]: 0.56
composite z-score [10]: 0.672

O=C1C[C@@H](O)[C@@H](O)[C@@H]2[C@@H]3C(=O)N(Cc4ccc5c(c4)OCO5)C(=O)[C@@H]3CC[C@H]12
composite z-score [1]: 0.508
z-score [2]: -0.194
composite z-score [3]: 0.632
composite z-score [4]: -0.0373
composite z-score [5]: -0.646
composite z-score [6]: -0.208
composite z-score [7]: 0.0121
composite z-score [8]: -0.0502
composite z-score [9]: 0.346
composite z-score [10]: -0.109

O=C(NN=C1C[C@@H](O)[C@@H](O)[C@@H]2[C@@H]3C(=O)N(C4CCCCC4)C(=O)[C@@H]3CC[C@@H]12)OCc1ccccc1
composite z-score [1]: -0.671
z-score [2]: -0.771
composite z-score [3]: 0.482
composite z-score [4]: -0.367
composite z-score [5]: -0.606
composite z-score [6]: -0.115
composite z-score [7]: 0.0156
composite z-score [8]: -0.0522
composite z-score [9]: -0.534
composite z-score [10]: -0.0382

CCOC(=O)[C@H](Cc1ccccc1)NC(=O)CCC1CC(OC(=O)NCCc2ccc(F)cc2)CC2(CCCC(COC(=O)NCCc3ccccc3OC)O2)O1 (stereo not given in full)
composite z-score [1]: 1.37
z-score [2]: -1.19
composite z-score [3]: 0.515
composite z-score [4]: 0.63
composite z-score [5]: -0.403
composite z-score [6]: -0.0236
composite z-score [7]: 0.0278
composite z-score [8]: -0.285
composite z-score [9]: 0.705
composite z-score [10]: 0.473

CCC=CCCC(OC(=O)c1ccc(Br)cc1)C1=CCCCC1=O (stereo not given)
composite z-score [1]: 1.17
z-score [2]: -2.38
composite z-score [3]: 0.664
composite z-score [4]: -1.06
composite z-score [5]: -1.54
composite z-score [6]: -0.0512
composite z-score [7]: -0.124
composite z-score [8]: -0.198
composite z-score [9]: 0.221
composite z-score [10]: 0.654

CCOC(=O)[C@H](Cc1ccccc1)NC(=O)CCC1CC(OC(=O)NCc2cccc3ccccc23)CC2(CCCC(COC(=O)NCc3ccccc3)O2)O1 (stereo not given in full)
composite z-score [1]: 0.836
z-score [2]: -1.03
composite z-score [3]: 0.168
composite z-score [4]: 0.507
composite z-score [5]: -0.607
composite z-score [6]: -0.2
composite z-score [7]: -0.145
composite z-score [8]: -0.144
composite z-score [9]: -0.0849
composite z-score [10]: 0.713

O=c1n(Cc2cc3c(cc2Cl)OCO3)c(=O)n2n1CC[C@@H]1C(=NOCc3ccccc3)[C@H]3O[C@H]3[C@@H](O)[C@@H]12
composite z-score [1]: 0.439
z-score [2]: 0.51
composite z-score [3]: 0.582
composite z-score [4]: 0.0528
composite z-score [5]: -0.827
composite z-score [6]: -0.152
composite z-score [7]: -0.34
composite z-score [8]: -0.519
composite z-score [9]: 0.157
composite z-score [10]: -0.0536

C[n+]1ccc(-c2ccc(CO)cc2)cc1
composite z-score [1]: -1.04
z-score [2]: -0.0613
composite z-score [3]: 0.616
composite z-score [4]: 0.468
composite z-score [5]: 0.607
composite z-score [6]: -0.117
composite z-score [7]: -0.0709
composite z-score [8]: -0.329
composite z-score [9]: 0.724
composite z-score [10]: 3.86

CO[C@H]1COC(=O)CC=C[C@@H](C)[C@H](OC)COC(=O)CCC[C@@H]1C
composite z-score [1]: -1.16
z-score [2]: -1.3
composite z-score [3]: 0.797
composite z-score [4]: -1.03
composite z-score [5]: -1.29
composite z-score [6]: -0.0751
composite z-score [7]: -0.0709
composite z-score [8]: -0.238
composite z-score [9]: 0.389
composite z-score [10]: -0.069

C#CCCCON=C1C[C@@H](O)[C@@H](O)[C@@H]2[C@@H]3C(=O)N(C(C)(C)C)C(=O)[C@@H]3CC[C@H]12
composite z-score [1]: -0.149
z-score [2]: -0.134
composite z-score [3]: -0.0304
composite z-score [4]: -0.245
composite z-score [5]: -0.0493
composite z-score [6]: 0.0926
composite z-score [7]: -0.154
composite z-score [8]: -0.0675
composite z-score [9]: -0.0059
composite z-score [10]: 1.27
